# Bioassay records deposited in PubChem by National Center for Advancing Translational Sciences (NCATS).
# Hits are enriched below; roughly 4.2% of the tested compounds scored in any of these assays.
# TRPV1 potentiator: HTS Assay for Compounds that Act as Potentiators of the Vanilloid Receptor 1. potentiation, % at 8.33 µM. TRPV1-expressing cells, Fluo-8 calcium influx, capsaicin EC20 potentiation. Transient receptor potential cation channel subfamily V member 1 (Homo sapiens), Q8NER1. 320,000 compounds, 0.02% hits; in the data active means potentiation above about 80%; inconclusive means between about 30% and that limit; further: 0% is about no effect
# Target sequence (Q8NER1 whole entry, looked up): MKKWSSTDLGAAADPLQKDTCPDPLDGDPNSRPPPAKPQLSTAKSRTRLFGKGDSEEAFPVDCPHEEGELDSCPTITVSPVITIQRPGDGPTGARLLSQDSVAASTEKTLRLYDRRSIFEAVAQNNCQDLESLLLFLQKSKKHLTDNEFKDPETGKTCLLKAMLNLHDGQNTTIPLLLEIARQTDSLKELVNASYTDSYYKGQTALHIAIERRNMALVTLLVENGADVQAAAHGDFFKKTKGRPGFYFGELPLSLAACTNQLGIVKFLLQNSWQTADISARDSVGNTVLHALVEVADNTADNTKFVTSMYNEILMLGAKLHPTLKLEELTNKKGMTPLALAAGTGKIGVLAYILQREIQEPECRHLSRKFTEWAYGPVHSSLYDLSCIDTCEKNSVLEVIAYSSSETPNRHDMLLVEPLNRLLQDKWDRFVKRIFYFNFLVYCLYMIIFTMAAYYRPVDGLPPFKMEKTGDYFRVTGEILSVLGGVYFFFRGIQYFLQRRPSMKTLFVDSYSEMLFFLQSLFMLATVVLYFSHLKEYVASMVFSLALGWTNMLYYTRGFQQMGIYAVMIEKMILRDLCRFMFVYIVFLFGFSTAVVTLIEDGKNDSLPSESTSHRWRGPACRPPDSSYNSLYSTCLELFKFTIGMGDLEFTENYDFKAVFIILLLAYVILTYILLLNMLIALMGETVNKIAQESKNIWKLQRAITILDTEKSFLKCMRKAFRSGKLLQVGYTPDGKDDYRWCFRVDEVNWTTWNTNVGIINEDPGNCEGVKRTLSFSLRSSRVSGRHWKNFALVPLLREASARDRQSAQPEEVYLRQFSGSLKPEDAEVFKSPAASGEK
#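 Cells expressing TRPV1 were dye-loaded with Fluo-8 and read kinetically: 10 s baseline, 3 min after compound (agonist portion), then 2 min after EC20 capsaicin (allosteric enhancer portion). Calcium-bound dye fluorescence at 480/520 nm.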
# D1 ag: Allosteric Agonists of the Human D1 Dopamine Receptor: qHTS; activation, % at 2 µM; D(1A) dopamine receptor (Homo sapiens), P21728; 360,000 compounds, 1% hits; HEK293 T-REx D1 cells, calcium flux, agonist mode; in the data active means activation above about 30%; further: 0% is about no effect
#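 Inducible HEK293 T-REx D1 cells, force-coupled to calcium signalling, were plated at 4000 cells/well with tetracycline and held overnight at 30 C. After no-wash calcium dye loading, compound-evoked calcium rise over 180 s flagged agonists.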
# D1 antag: Antagonist of Human D 1 Dopamine Receptor: qHTS. AID 504652, 2011. D(1A) dopamine receptor (Homo sapiens), P21728. HEK293 TREx D1 cells, calcium flux, dopamine EC80; stronger effect = lower value. activity change, negative = inhibition, % at 10 µM. 360,000 compounds, 3.2% hits; in the data active means activity change below about -30%; further: on the % scale 0 is the no-effect control and ±100 the full control effect
#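 HEK293 T-REx cells expressing inducible, force-coupled D1 receptor; no-wash Ca dye, 30–90 min RT. Cmpd → 180 s read at 1 Hz → EC80 DA → 180 s read.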
# D1 potentiator: Potentiators of Human D1 Dopamine Receptor: qHTS; D(1A) dopamine receptor (Homo sapiens), P21728; HEK293 TREx D1 cells, calcium flux, dopamine EC20 potentiation; potentiation, % at 10 µM; 360,000 compounds, 0.036% hits; AID 504651, 2011; in the data active means potentiation above about 30%; further: 0% is about no effect
# TRPV1 ag: HTS Assay for Compounds that Act as Agonists of the Vanilloid Receptor 1 | 320,000 compounds, 0.19% hits | Transient receptor potential cation channel subfamily V member 1 (Homo sapiens), Q8NER1 | TRPV1-expressing cells, Fluo-8 calcium influx, agonist mode | activation, % at 8.33 µM; in the data active means activation above about 80%; inconclusive means between about 30% and that limit; further: 0% is about no effect
#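 TRPV1-expressing cells were cultured overnight at 35.5C and loaded with Fluo-8 calcium dye for 40 to 90 min at room temperature. After a 10 s baseline, compound was added and calcium influx was read kinetically for 3 min (ex 480/em 520 nm).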
# Starred values were filed as active, the others as inactive; ? = inconclusive; / = not tested or not shown; ! = a repeat was not active.
SMILES,TRPV1 potentiator,D1 ag,D1 antag,D1 potentiator,TRPV1 ag
Cc1ccc(NC(=O)CCNS(=O)(=O)c2cccc3nonc23)cc1Cl,-3,3,-32*!,-8,1
CN1CCN(C2=Cc3ccc(Cl)cc3Sc3ccc(F)cc32)CC1,29,9,-91*,-28,1
CC(CCc1ccccc1)NC(=O)/C=C/c1ccc(Cl)cc1 (stereo not given),-18,9,-86*,-4,?
Cc1ccc(C)c(OCCC(=O)OCC(=O)Nc2ccc(N3CCOCC3)cc2)c1,?,9,-53*,-5,-6
Cn1c2cc([N+](=O)[O-])sc2c2cnn(Cc3ccccc3F)c(=O)c21,/,1,-3,3,/
Cc1ccc(Oc2ccc(OCC(=O)NC3CCS(=O)(=O)C3)cc2)cc1 (stereo not given),12,36*,-48*,/,-3
O=C(N/N=C\c1ccncc1)c1ccccc1O,0,0,0,-2,8
N/C(Cc1nc(-c2ccc(F)cc2)cs1)=N\O,15,0,-7,11,-8
O=S(=O)(NCCC1CC1(Cl)Cl)c1ccc(Cl)cc1 (stereo not given),-4,5,-38*,-3,8
Cc1ccc(C)c(N2CCN(CCCNC(=O)c3cnn(-c4ccc(F)cc4)c3C3CCN(C(=O)OC(C)(C)C)CC3)CC2)c1,/,4,-32*,-4,/
CC1=C(C(=O)Nc2ccccc2C)C(c2ccncc2)n2nc(SCc3ccccc3Cl)nc2N1 (stereo not given),/,1,-2,0,/
Cc1cccc(/C=N/N(CCO)C2=NS(=O)(=O)c3ccccc32)c1,9,2,-34*,-6,5
CCCCC(=O)Nc1nnc(SCc2cc(=O)n3cc(C)ccc3n2)s1,/,1,8,0,/
COc1ccccc1CNC(=O)CCn1c(=O)c2cccn2c2cccnc21,/,-1,-23,-1,/
COc1ccc(CCNS(=O)(=O)c2ccc(C3CNC(=O)C3)cc2)cc1OC (stereo not given),26,-2,-3,1,-4
Cc1cc(C)n2c(Nc3ccccc3C)c(-c3cccs3)nc2n1,/,6,5,0,/
CCOC(=O)C1CCCN(CC(=O)Nc2cc(C)cc(C)c2)C1 (stereo not given),-7,3,-40*,-3,15
O=C(N/N=C/c1cc(Cl)cc(Cl)c1O)c1ccncc1,-6,68*,0,2,19
CCn1cnc2c(=O)oc3ccc(S(=O)(=O)N4CCN(c5cc(C)ccc5C)CC4)cc3c21,/,3,-25,-3,/
O=C(NCc1cccnc1)c1ccc(-c2cc(Cl)ccc2Cl)o1,-11,4,7,-3,?
O=C(NCc1ccccc1Br)c1ccc2nc(N3CCCCC3)sc2c1,/,0,-28,-8,/
CC(C)N1CCc2c(sc(NC(=O)c3cc(-c4cccs4)nc4ccccc34)c2C(N)=O)C1,9,83*,0,-4,8
O=C1CC(c2ccsc2)Sc2ccccc2N1 (stereo not given),-2,5,-32*,1,2
Cc1ccc(CNC(=O)C(=O)NCC(c2cccnc2)N2CCN(c3ccccc3F)CC2)cc1 (stereo not given),/,12,-1,-3,/
O=C(c1ccc(Br)cc1)N1CCN(CCc2ccncc2)CC1,/,2,-5,3,/
SMILES,TRPV1 potentiator,D1 ag,D1 antag,D1 potentiator,TRPV1 ag
Cc1cc(N/N=C/c2ccc(O)c(C)c2O)nc(-c2ccccc2O)n1,-12,0,-32*,-9,-1
CCOC(=O)C1(Cc2ccccc2)CCN(Cc2csc(C(C)=O)c2)CC1,-14,0,-34*,-9,6
O=c1[nH]c(-c2ccc(Cl)cc2)nc2c1cnn2-c1ccccc1,6,3,9,-2,-1
COc1ccccc1OCC(O)CN1CCN(C(=O)c2ccccc2)CC1 (stereo not given),0,1,-36*,1,2
Cc1c(N=C2N=C(NC(=O)c3cccs3)c3ccccc32)c(=O)n(-c2ccccc2)n1C,0,41*,-16,-5,6
Cc1ccc(C)c(CN2CCCN(Cc3ccc(F)cc3)S2(=O)=O)c1,/,5,4,0,/
Cc1ccc(C(=O)Nc2cccc(C(=O)O)c2)cc1S(=O)(=O)N1CCCC1,/,-3,-40*,3,/
CCOc1ccc(CCNC(=O)C(C)N2C(=O)CC(C)(C)Sc3ccccc32)cc1 (stereo not given),?,38*,-1,-9,2
COc1ccc(-c2cc(C(=O)Nc3c(C(=O)c4ccc(C)c(F)c4)oc4ccccc34)no2)cc1,/,-2,5,0,/
CN(C)c1ccc(CNC(=O)C2CCN(S(=O)(=O)c3ccc4c(c3)oc(=O)n4C)CC2)cc1,-9,1,23,-9,-1
COc1cc(OC)c2c(-c3ccccc3)cc(=O)oc2c1C(CCN1CCCC1)c1ccc2c(c1)OCO2 (stereo not given),?,8,-10,-2,2
CCCCN(C)CCNC(=O)c1cc2c(=O)n(C)c3ccccc3c2n1C,/,-1,-1,1,/
CN(C)CCNS(=O)(=O)c1ccc(N2CCN(c3ccc(F)cc3)CC2)c([N+](=O)[O-])c1,18,59*,-49*,-8,5
Cc1sc(NC(=O)c2ccc(Br)s2)c(C(N)=O)c1C,-16,-3,19,31*,?
COCCN(CCOC)C(=O)c1cc2c(=O)n3ccccc3nc2n1C,/,0,4,-3,/
COc1ccc(CCNC(=O)CCCn2c(=O)c3ccccc3n(Cc3ccccc3C)c2=O)cc1OC,/,-1,-33*,3,/
CSc1ccc(CCNC(=O)c2cc3n(n2)CCCN(Cc2ccc(C)cc2)C3=O)cc1,/,9,-3,0,/
COc1ccccc1N1CCN(C(=O)c2ccc3[nH]c(C)c(C)c3c2)CC1,19,2,13,-6,9
COc1ccc(NC(=O)C2CCCN(c3nccc(C)n3)C2)cc1 (stereo not given),22,1,-17,-3,94*
COc1ccc(-c2ccc3c(N)c(C(=O)NCc4ccc(Cl)cc4)sc3n2)cc1,/,1,-18,-2,/
